# GalR3 antag – antagonists of human GalR3; AID 651719; 0.44% of 360,000 active; HEK293 GalR3-CNG cAMP membrane potential fluorescence; galR3 body fused to GalR1 C-terminus; inhibition, % at 3 µM;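 active = inhibition above the screen-wide average plus 3 SD, cut at about 13% in these data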;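 note: forskolin and galanin both at EC90 stimulate the cells; cAMP rise reported by CNG channel membrane potential dye signal; 0% = forskolin plus galanin with DMSO and 100% = forskolin alone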
# Gli-Sufu block – antagonists of Gli-Sufu signaling. inhibition, % at 5 µM. Sufu-KO-LIGHT fibroblasts, Gli luciferase reporter luminescence. 0.74% of 340,000 active;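 active = inhibition above about 55%, limit read from the data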;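 note: 0% = DMSO-treated cells and 100% = wells with medium but no cells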
# aDG glyco act – increases alpha dystroglycan glycosylation. Pro5-aDG cells, alpha-DG glycosylation AlphaScreen (IIH6); 0% Pro5, 100% B10-LARGE cell signal. activation, % at 10 µM. 0.22% of 360,000 active. AID 624168;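 active = activation of at least 8% versus controls, or a plate z-score of at least 8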;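 note: Pro5 are CHO cells carrying HIG-tagged alpha-DG that lacks glycosylation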
# NR2F2 inh – NR2F2 (human) inhibition, primary screen | P24468 | 0.7% of 370,000 active | inhibition, % at 8.6 µM | HEK293T NGFI-A luciferase reporter, luminescence | AID 686940;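 active = inhibition above a per-plate cutoff, mean inhibition of test wells between control levels plus 3 SD, cut at about 38% in these data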;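 note: cells cotransfected with COUP-TFII expression vector driving the NGFI-A reporter; 0% = median of COUP-TF2 test wells and 100% = reporter-only cells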
# Target sequence (P24468 whole entry, looked up): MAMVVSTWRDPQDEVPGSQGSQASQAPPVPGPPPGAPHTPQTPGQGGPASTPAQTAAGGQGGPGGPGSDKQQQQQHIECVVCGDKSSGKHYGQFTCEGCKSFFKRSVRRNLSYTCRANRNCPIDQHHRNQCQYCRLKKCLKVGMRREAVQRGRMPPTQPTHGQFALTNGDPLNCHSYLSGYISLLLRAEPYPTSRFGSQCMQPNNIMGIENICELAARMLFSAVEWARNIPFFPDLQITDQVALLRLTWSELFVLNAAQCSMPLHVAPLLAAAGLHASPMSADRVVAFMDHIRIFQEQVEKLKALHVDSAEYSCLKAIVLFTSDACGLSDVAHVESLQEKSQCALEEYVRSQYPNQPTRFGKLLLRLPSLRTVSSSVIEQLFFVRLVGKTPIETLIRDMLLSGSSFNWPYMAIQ
# Env fusion inh – inhibitors of HIV Env-mediated cell fusion | HeLa-JRFL Env/CEM21 cell fusion, luciferase | inhibition, % at 12.3 µM | 1.1% of 360,000 active;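 active = mean replicate inhibition score of at least 50 and every replicate individually at or above 50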;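 note: 0% = plate neutral controls and 100% = maraviroc near 300 nM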
# Starred values were filed as active, the others as inactive; / = not tested or not shown; [ ] = dose if it differs, or a comment. This is a sample that favours compounds with a hit; in the whole collection about 2.1% have one here.
SMILES,GalR3 antag,Gli-Sufu block,aDG glyco act,NR2F2 inh,Env fusion inh
CCc1nnc(NC(=O)c2cccc(C(=O)Nc3nnc(CC)s3)n2)s1,-3,85*,0,-8,/
CC(C)(C)OC(=O)CC[C@@H](C(=O)N1CCN(C(=O)OC(C)(C)C)CC1)n1cc(C(Cc2ccc(O)cc2)NC(=O)OC(C)(C)C)nn1 (stereo not given in full),-5,11,0,24,62*
CCn1c(SCC(=O)Nc2nc(-c3ccc(C)cc3)cs2)nnc1-c1ccccc1O,-1,3,1,48*,/
Cc1ccc2c(c1C)-c1c(ccc(C)c1C)C(=O)C2=O,1,64*,0,-49,-335
C[C@@H]1CN([C@@H](C)CO)C(=O)c2cc(NC(=O)Nc3ccc4c(c3)OCO4)ccc2O[C@@H](C)CCCCO[C@H]1CN(C)Cc1ccc(C(F)(F)F)cc1,/,/,/,/,61*[16.7 µM]
CCC(C)(C)n1nnnc1C(c1ccc(C)cc1)N(Cc1ccco1)Cc1cccs1 (stereo not given),-4,10,0,10,135*
CCOCCCNc1ncnc2c1[nH]c1ccccc12,0,4,1,36,/
Cc1cc(/C=C(\C#N)C(=O)Nc2ccc(F)cc2)c(C)n1-c1ccc(N2CCOCC2)c([N+](=O)[O-])c1,-5,18,0,8,85*
NC(CCc1ccccc1)c1csc(NC(=O)Nc2ccccc2Oc2ccccc2)n1 (stereo not given),-3,/,-1,11,90*
Cc1ccccc1-c1ccc2c(c1)O[C@H](CN(C)C(=O)Nc1ccc(C(F)(F)F)cc1)[C@H](C)CN([C@H](C)CO)S2(=O)=O,/,/,/,/,72*[16.7 µM]
O=C(c1cnn2c(C(F)F)cc(-c3ccccc3)nc12)N1CCN(Cc2ccc3c(c2)OCO3)CC1,-1,15,0,10,58*
CNC(=O)C(=O)NCCN1CCN(C(=O)c2ccc([N+](=O)[O-])cc2)CC1,4,2,0,5,12
Cc1ccc(S(=O)(=O)Nc2ccc3c(c2)C(=O)N([C@H](C)CO)C[C@H](C)[C@@H](CN(C)C(=O)NC(C)C)O3)cc1,/,/,/,/,-5[16.7 µM]
COc1ccc(-n2nnnc2-c2cnc(N3CCCC3)nc2C(F)(F)F)cc1,-3,39,0,20,72*
O=C(Nc1ccc(Cl)c(C(F)(F)F)c1)[C@@H]1CC=C[C@@H]2CCN(Cc3ccc(Cl)c(Cl)c3)C(=O)[C@@H]21,-3,4,0,-7,84*
O=C1[C@H]2[C@@H](c3ccc(Cl)cc3)N3C(=O)N(c4cccc(Cl)c4)C(=O)[C@@]3(Cc3ccccc3)[C@H]2C(=O)N1C1CCCCC1,-6,-2,0,11,97*
CC1(C)NC(=O)N(CCOCCOc2cccc(Oc3ccccc3)c2)C1=O,-4,3,0,8,60*
COc1ccc(N=C(NN)c2ccc3ccccc3n2)cc1,-9,49,0,75*,25
CCn1c(-c2ccc(Cl)cc2)n[nH]c1=S,-3,0,0,-13,61*
CCOC(=O)c1c(CSc2ccsc2)n(C)c2cc(Br)c(O)c(CN(C)C)c12,-9,15,0,11,87*
Cc1nc(Nc2nc(CSc3nc4ccccc4[nH]3)cc(=O)[nH]2)nc2ccccc12,1,22,0,28,161*
O=C(CSc1nnc(-c2ccccc2)c(-c2ccccc2)n1)NCc1ccco1,-8,-3,1,6,-2
Cc1noc(C)c1NC(=O)Nc1cccc2c1O[C@@H](CN(C)C(=O)Nc1c(C)noc1C)[C@H](C)CN([C@@H](C)CO)C2=O,/,/,/,/,-8[16.7 µM]
c1cc2cc(CNc3nc(NCC4CC4)nc4ccsc34)ccc2o1,-9,/,0,20,80*
COc1ccc(C[C@H]2CCn3cc(nn3)COC[C@H](C(C)C)NC2=O)cc1,/,/,/,/,-8[16.7 µM]
SMILES,GalR3 antag,Gli-Sufu block,aDG glyco act,NR2F2 inh,Env fusion inh
COc1ccc(/C=N/NC(=O)c2ccc(-c3ccccc3)cc2)cc1O,0,-7,0,7,-2
CCOc1ccc(N2C(=O)CC(N3CCN(C4CCc5ccccc5C4)CC3)C2=O)cc1 (stereo not given),5,-6,0,-2,/
COc1ccc(CCN(Cc2cccs2)S(=O)(=O)c2ccccc2)cc1OC,/,/,/,8,/
CCC(=O)Nc1ccc2c(c1)C(=O)N(C)[C@@H]1CC[C@H](CC(=O)NCCc3ccccc3)O[C@@H]1CO2,/,/,/,/,-4[16.7 µM]
N#Cc1ccc(-c2ccc(OCC(O)Cn3nnc4ccccc43)cc2)cc1 (stereo not given),-4,-12,5,28,59*
Cc1oc(-c2cccc(Cl)c2)nc1CN1CCCC(C(=O)NC(C)c2ccc3c(c2)OCCO3)C1 (stereo not given),-2,-2,0,26,84*
CS(=O)(=O)Nc1ccc2c(c1)[C@H]1C[C@@H](CC(=O)NCC3CC3)O[C@@H](CO)[C@H]1O2,/,/,/,/,-2[16.7 µM]
O=[N+]([O-])c1ccc2[nH]nc(-c3ccccc3)c2c1,-3,15,0,2,-19
COc1cc(/C=C/C(=O)OCC(=O)NC(=O)NC(C)C)ccc1OCC#N,-9,1,0,-16,12
CC1(C)Cc2ccccc2C2=NNC(=O)C2=N1,6,31,9.0*,23,26
CCOC(=O)C1=C(C)N(C[C@@H]2CC[C@@H](Cc3ccc(-c4ccccc4)cc3)O2)C(=O)NC1c1ccc(-c2ccccc2)cc1 (stereo not given in full),-8,1,0,-1,72*
O=C(Cc1ccccc1)Nc1cccc(S(=O)(=O)N2CCCCCC2)c1,-1,-2,0,8,/
CC(=O)N(C)C[C@@H]1Oc2cc(C#CC(C)C)ccc2S(=O)(=O)N([C@@H](C)CO)C[C@H]1C,/,/,/,/,-7[16.7 µM]
NC(Cc1ccc(C(F)(F)F)cc1)c1csc(NC(=O)Nc2ccccc2Cc2ccccc2)n1 (stereo not given),-4,/,0,-5,82*
